About 2,000 (36%) of roughly 5,500 compounds were called active. Another 18% or so got no clear call; they are omitted. Rule as the data show it: active = normalized growth mostly below about 0.91 (no sharp cut-off); inconclusive = no clear call, values can overlap the other calls; inactive = mostly above about 0.92. Some of the results follow.
Assay: chemical genetic growth profiling, strain panel (AID 1159580);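 also: tested at 20 µM; growth read once vehicle control cultures reached saturation at 30 °C; 1 = growth at the plate median or of vehicle wells; lower values mean less growth of the strain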
Settings: S. cerevisiae deletion strains, growth OD
[1] = locus YAL013W, strain DEP1, hits give low values
[2] = locus YDR150W, strain NUM1, hits give low values
[3] = locus YGR078C, strain PAC10, hits give low values
[4] = locus YJR075W, strain HOC1, hits give low values
[5] = locus YNL153C, strain GIM3, hits give low values
[6] = locus YPL241C, strain CIN2, hits give low values

Measured: normalized growth

N#Cc1csc([N+](=O)[O-])c1
inactive: [1] 0.944 | locus YCL061C, strain MRC1, hits give low values 0.937 | [2] 0.885 | locus YHR087W, strain rtc3, hits give low values 0.917 | locus YJR043C, strain POL32, hits give low values 0.929 | locus YLR058C, strain SHM2 (second series), hits give low values 0.951 | locus YNL128W, strain TEP1, hits give low values 0.942 | locus YNL322C, strain KRE1, hits give low values 1.01 | locus YPL055C, strain LGE1, hits give low values 0.872
active: locus YBR229C, strain ROT2, hits give low values 0.908 | locus YDL101C, strain DUN1, hits give low values 0.817 | locus YDL134C, strain PPH21, hits give low values 0.892 | locus YEL061C, strain CIN8, hits give low values 0.797 | [3] 0.86 | locus YHR030C, strain SLT2, hits give low values 0.363 | [4] 0.86 | locus YKL190W, strain CNB1, hits give low values 0.923 | locus YLR039C, strain RIC1, hits give low values 0.687 | locus YLR085C, strain ARP6, hits give low values 0.456 | locus YLR262C, strain YPT6, hits give low values 0.795 | locus YML094W, strain GIM5, hits give low values 0.809 | locus YMR219W, strain ESC1, hits give low values 0.941 | [5] 0.901 | locus YNL298W, strain CLA4 (second series), hits give low values 0.823 | locus YNR030W, strain Alg12, hits give low values 0.834 | locus YOL006C, strain TOP1, hits give low values 0.369 | [6] 0.744 | locus YPR135W, strain CTF4, hits give low values 0.46

N#Cc1cc2nc(O)c(O)nc2cc1[N+](=O)[O-]
inactive: [1] 0.985 | locus YAL040C, strain CLN3, hits give low values 0.989 | locus YCL061C, strain MRC1 (second series), hits give low values 0.998 | [2] 0.993 | locus YDR363W, strain ESC2, hits give low values 1.01 | locus YER002W, strain NOP16, hits give low values 1.01 | [3] 0.979 | locus YGR229C, strain SMI1, hits give low values 1.02 | [4] 1 | locus YMR307W, strain GAS1, hits give low values 0.991 | [5] 0.984 | locus YNL175C, strain NOP13, hits give low values 0.995 | locus YNL197C, strain WHI3, hits give low values 0.997 | locus YNL224C, strain SQS1, hits give low values 0.979 | locus YOR083W, strain WHI5 (second series), hits give low values 0.994 | [6] 1

— PubChem BioAssay AID1159580 (chemical genetic matrix, 2015)
